This note sets out measurements from the supplement of paper PMC7866885, “A novel bicyclic 2,4-diaminopyrimidine inhibitor of Streptococcus suis dihydrofolate reductase” (PeerJ, 2021).

The subject of one assay is Streptococcus suis HE06. Kind of assay: percent growth relative to DMSO control; higher = less growth inhibition. Conditions: 10 µM; incubation time 18 h. As to the method: (§1)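 CLSI broth microdilution: 5x10^4 CFU of Streptococcus suis (strain P1/7 or HE06) incubated with 10 µM Pathogen Box compound in cation-adjusted Mueller Hinton broth, 37 °C, 5% CO2, 18 h. Growth read as OD600 and expressed as percent of the DMSO-treated control (100%); mean ± SD of three independent experiments.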

A further assay relates to Streptococcus suis P1/7. Described as above. The following applies: 10 µM; incubation time 18 h. As to the method: as §1

± gives the standard deviation.

`COc1ccc(S(=O)(=O)Nc2ccc(CN3CCN(C(=O)c4cccc(C#N)c4)CC3)cc2)cc1` registered a percent growth in the assay with Streptococcus suis HE06 of 103 ± 16%.
Same read-out and setting: the figure for `COc1cccc(-c2nc3c(N4CCCC4)cccc3n2CC2CCCN2)n1` (stereo not drawn) is 84.4 ± 7%.
Compound `Clc1ccc(Cl)c(CO[C@H]2CCCC[C@@H]2n2ccnc2)c1` yielded a percent growth in the assay on Streptococcus suis HE06 of 26.2 ± 40%.
The same measure, in the same setting: the figure for `O=C(Nc1ccccc1-c1nc2c(C(=O)O)cccc2o1)c1ccccc1` is 68.4 ± 14%; for `CC1(COc2ccc(N3CCC(Oc4ccc(OC(F)(F)F)cc4)CC3)cc2)Cn2cc([N+](=O)[O-])nc2O1` (stereo not drawn) it is 91.7 ± 9.5%; for `Cc1ccc2[nH]c3c(NCCN(C)C)ncnc3c2c1` it is 96.1 ± 12%.
As for `O=C1COCc2ccc(Br)cc2N1Cc1ccc(C(F)(F)F)cc1`, the percent growth with Streptococcus suis HE06 was determined as 84.3 ± 26%.
On the same count and under the same terms, the figure for `CNC(=O)c1nn(C)c2c1C(C)(C)Cc1cnc(Nc3ccc(N4CCN(C)CC4)cc3)nc1-2` is 88.7 ± 21%; for `CN(C)CCNC(=O)N1CCCN(c2ncnc3cc(-c4ccccc4)sc23)CC1` it is 92.9 ± 31%; for `CCNC(=O)C(C)Nc1nc(-c2cccnc2)nc2sc(C)c(C)c12` (stereo not drawn) it is 101 ± 8.4%.
Still for that read-out and setting: the figure for `CC(C)(C)CN1C(=O)C(c2ccccc2)(c2ccccc2)N=C1N` is 46.1 ± 39%.
The same measure, in the same setting: the figure for `COc1ccccc1OCCCCn1c(C2CC2)nc2ccccc21` is 102.6 ± 0.9%; for `Cc1cc(Nc2ccc(C(F)(F)F)cc2)n2ccnc2n1` it is 113 ± 12%; for `CS(=O)(=O)N1CCC(CCn2nc(Cc3cccc4ccccc34)c3c(N)ncnc32)CC1` it is 90.3 ± 15%.
In the assay with Streptococcus suis HE06, `C[C@H](C(N)=O)N1CCCC[C@H]1c1ccc(OCc2cccc(F)c2)cc1` yielded a percent growth of 85.5 ± 23%.
Still for that read-out and setting: the result for `O=C(Nc1ccc(F)c(-c2nc3cc(-c4ccccc4)cnc3[nH]2)c1)N1CCCC1` reads 99.7 ± 36%; that for `COc1ccc(C2=NN(C3CCCCCC3)C(=O)[C@@H]3CC=CC[C@H]23)cc1OCCCCOc1ccc(-c2nn[nH]n2)cc1`, 0%.
On the same count and under the same terms, the figure for `O=C(NCc1ccco1)N1CCN(Cc2ccc(Cl)s2)CC1` is 97.2 ± 4.8%.
Consider `Nc1ncnc2c1c(-c1cnc3ccccc3c1)nn2CC1CCNCC1`, for which the percent growth in the assay with Streptococcus suis HE06 amounted to 94.9 ± 5.4%.
With `CC(=O)Oc1ccccc1C(=O)Nc1ncc([N+](=O)[O-])s1`, in the assay with Streptococcus suis HE06, the percent growth came to 42.5 ± 18%.
With `CC(C)(C)c1cc(C(=O)Nc2cccnc2)cc(C(=O)Nc2cccnc2)c1`, in the assay with Streptococcus suis HE06, the percent growth was found to be 80.6 ± 4.4%.
Same read-out and setting: the figure for `CC1=Nc2ccc(Cl)cc2C(O)(c2ccc(C)cc2)N1CCN1CCCCC1` (stereo not drawn) is 98.9 ± 32%; for `COc1ccc(CN2CCOc3ccc(C(C)(O)CN(C)C)cc3C2)cc1C` (stereo not drawn) it is 103 ± 14%; for `Cc1cccnc1NC(=O)c1cccc(OCc2c(C)noc2C)c1` it is 81.4 ± 11%.
The same measure, in the same setting: the figure for `COc1ccc(CCN2CCC(NCc3cccc(N(C)C)c3)CC2)cc1` is 98.6 ± 35%; for `O=C(NCc1ccoc1)N1CCN(Cc2ccc3c(c2)OCO3)CC1` it is 94 ± 5.7%.
In the case of `CCOC(=O)c1cc(-c2csc(Nc3c(C)cc(C)cc3C)n2)on1`, the percent growth in the assay on Streptococcus suis HE06 was 91.3 ± 6%.
Same read-out and setting: the result for `CCC(Sc1nc2ccccc2o1)C(=O)Nc1nnc(C)s1` (stereo not drawn) reads 34.1 ± 46%; that for `COc1ccccc1C(C)NCC(=O)Nc1cc(C(F)(F)F)ccc1Cl` (stereo not drawn), 86.8 ± 5.4%; that for `CC1(C)Cc2c(c(N3CCOCC3)nc3snc(Br)c23)CO1`, 94.1 ± 2%.
In the assay on Streptococcus suis HE06, `CC(C)(C)c1cc(C(=O)N2CCN(c3nccnc3C#N)CC2)n(Cc2ccccc2)n1` displayed a percent growth of 93.1 ± 32%.
The same measure, in the same setting: the result for `CC(=O)NCC1CN(c2ccc(-c3ccc(CO)cc3)c(F)c2)C(=O)O1` (stereo not drawn) reads 0%.
Same read-out and setting: the figure for `O=C(Nc1ccnc(-c2cccnc2)n1)c1cc(C(F)(F)F)cc(C(F)(F)F)c1` is 78.2 ± 14%.
Same read-out and setting: the result for `O=C1[C@@H](Oc2ccccc2)[C@@H](c2ccc(Cl)cc2)N1CCn1cnc2c(NCc3ccccc3)ncnc21` reads 94.9 ± 4.6%.
In the assay on Streptococcus suis HE06, `CCn1cnc2c(Nc3cc(F)cc(F)c3)nc(C#N)nc21` showed a percent growth of 116 ± 30%.
For `Cc1ncc(-c2ccnc(Nc3ccc(S(C)(=O)=O)cc3)n2)n1C(C)C`, the percent growth with Streptococcus suis HE06 was 89.7 ± 4.3%.
Still for that read-out and setting: the figure for `COc1ccc(OC(C)C(=O)Nc2ccc(Cl)cc2C)cc1` (stereo not drawn) is 107 ± 13%; for `Cc1[nH]c2cc(F)cc(F)c2c(=O)c1-c1ccc(Oc2ccc(OC(F)(F)F)cc2)cc1` it is 96.3 ± 3.2%; for `Nc1nc(N)c2c3c(sc2n1)CN(Cc1ccccc1)CC3` it is 94.5 ± 3.1%.
`COc1ccc(N(CCc2cccc(C)n2)C(=O)C2CCCCC2)cc1` yielded a percent growth in the assay with Streptococcus suis HE06 of 115 ± 37%.
As for `CC(C)n1ncc2c(C(=O)NCC(c3cccs3)N3CCOCC3)cc(-c3ccccc3)nc21` (stereo not drawn), the percent growth in the assay with Streptococcus suis HE06 was determined as 89.9 ± 4.6%; with Streptococcus suis P1/7, 106 ± 36%.
For `O=[N+]([O-])c1cn2c(n1)OC[C@@H](OCc1ccc(OC(F)(F)F)cc1)C2` the same measures were 110 ± 13% and 90 ± 13%.
The corresponding values for `CCOc1ccc(-c2nc(NC(=O)CS(=O)(=O)c3ccccc3)sc2C)cc1` are 76.9 ± 15% and 153 ± 100%.
The corresponding values for `COc1cccc(-n2nnnc2S(=O)(=O)Cc2ccccc2)c1` are 33.8 ± 19% and 64.7 ± 47%.
`COc1cc(C2=NCCN2)ccc1-n1cc(-c2cccc(C3=NCCN3)c2)nn1`: the percent growth in the assay with Streptococcus suis HE06 came out at 99.7 ± 40%; in the assay on Streptococcus suis P1/7, 63.4 ± 23%.
For the compound `Cc1ccc(NC(=O)CC2COc3ccccc3O2)cc1Cl` (stereo not drawn), the percent growth in the assay with Streptococcus suis HE06 was 96.4 ± 1.4%; with Streptococcus suis P1/7, 95.7 ± 33%.
For `COc1ccc2nc(C)cc(OCC(=O)Nc3ccccc3OC)c2c1` the same measures were 89.9 ± 9.3% and 67.6 ± 16%.
`Cc1ccccc1C(=O)N1N=C(Nc2ccccc2)SC1(C)C`: the percent growth in the assay on Streptococcus suis HE06 came out at 104 ± 8.3%; with Streptococcus suis P1/7, 80.9 ± 23%.
For `Brc1cncc(-c2cc(NCCCn3ccnc3)nc(-c3ccccc3)n2)c1` the same measures were 46.7 ± 37% and 43.7 ± 51%.
As for `CC(C)(C)OC(=O)N1CCN(c2cc(-c3ccc(Oc4ccccc4)cc3)n[nH]2)CC1`, the percent growth with Streptococcus suis HE06 was 89.6 ± 5.8%; in the assay with Streptococcus suis P1/7 it was 28.7 ± 42%.
Consider `O=C(NCCN1CCCC1)c1cc(NCCN2CCOCC2)nc2ccc(Cl)cc12`, for which, in the assay with Streptococcus suis HE06, the percent growth was found to be 95.2 ± 4.7%.
`C[C@H](C(N)=O)N1CCCC[C@@H]1c1ccc(OCc2cccc(F)c2)cc1`: the percent growth in the assay on Streptococcus suis HE06 worked out at 125 ± 34%; in the assay on Streptococcus suis P1/7 it was 89.7 ± 15%.
The corresponding values for `Cc1cc(Nc2ccncc2)n2nc(C)c(-c3ccccc3Cl)c2n1` are 73.9 ± 22% and 105 ± 37%.
In the assay with Streptococcus suis HE06, `CC(C)=CCC/C(C)=C\CNCCNC1C2CC3CC(C2)CC1C3` (stereo not drawn) gave a percent growth of 0.0687 ± 0.12%.
With `NCC(c1cccs1)S(=O)(=O)c1ccccc1` (stereo not drawn), the percent growth in the assay on Streptococcus suis HE06 stood at 111 ± 30%; in the assay with Streptococcus suis P1/7 it was 90.2 ± 41%.
In the case of `CC1=Nc2ccc(Cl)cc2C(c2ccccc2)N1CCNC(=O)CN(C)C` (stereo not drawn), the percent growth in the assay on Streptococcus suis HE06 is 84.8 ± 4.2%.
Consider `CN1CCN(S(=O)(=O)c2ccc(-c3ccc4c(Nc5ccc6nn[nH]c6c5)ccnc4c3)cc2)CC1`, for which the values for the percent growth with Streptococcus suis HE06 and in the assay with Streptococcus suis P1/7 were 103 ± 42% and 63 ± 23%, respectively.
The corresponding values for `OC[C@H]1O[C@@H](n2c3ccc(Cl)cc3c3c(-c4cc5ccccc5o4)ncnc32)C(O)[C@H]1O` (stereo partly drawn) are 93 ± 20% and 74.8 ± 13%.
